The source made the active and inactive calls. The calls were made as follows: active = hit-call score of the fitted dose curve at least 0.9, where 1 is the maximum; inconclusive = response in the unintended direction; inactive = score below 0.9.

This assay is described as follows: Tanguay_ZF_120hpf_ActivityScore_legacy: (Legacy) Oregon State University Tanguay Lab 120 Hour Post-fertilization zebrafish Assay Score for Activity (AID 2283742).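 As to AC50: static exposure from 6 hpf until 120 hpf at 28 °C.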 How it is done:
Tanguay_ZF_120hpf_legacy is a whole embryo, multiplexed endpoint assay using zebrafish larvae exposed for 120 hours post fertilization on a 96-well plate.Tanguay_ZF_120hpf_ActivityScore_legacy is one of one assay component(s) measured or calculated from the Tanguay_ZF_120hpf_legacy assay. It is designed to make measurements of developmental malformations and mortality as detected with brightfield microscopy and combines scoring from 18 other assay components measuring more specific morphologies.Data from the assay component Tanguay_ZF_120hpf_ActivityScore_legacy was analyzed into 1 assay endpoints. This assay endpoint, Tanguay_ZF_120hpf_ActivityScore_legacy, was analyzed in the positive analysis fitting direction relative to DMSO as the negative control and baseline of activity. Using a type of morphology reporter, gain-of-signal activity can be used to understand changes in developmentals as they relate to the whole embryo. To generalize the intended target to other relatable targets, this assay endpoint is annotated to the zebrafish development intended target family, where the subfamily is embryonic morphogenesis and mortality.
Zebrafish husbandry: Tropical 5D wild-type adult zebrafish were housed in at an approximate density of 1000 per 100 gallon tank at the Sinnhuber Aquatic Research Laboratory, Oregon State University, Corvallis, OR. Each tank was kept at standard laboratory conditions of 28C on a 14-h light/10-h dark photoperiod in fish water consisting of reverse osmosis water supplemented with a commercially available salt (Instant Ocean). Spawning funnels were placed into the tanks the night prior, and embryos were collected and staged. To increase bioavailability, the chorion was enzymatically removed using pronase (63.6mg/ml, >/= 3.5U/mg, Sigma-Aldrich: P5147) at 4 hours post fertilization (hpf) using a custom automated dechorionator.Chemical exposures: Six hpf dechorionated embryos were placed 1 embryo per well in a 96-well plate prefilled with 90 ul of EM using automated embryo placement systems (AEPS). Ten microliters of each row of dilution plate 2 was added to 2 exposure plates. The final DMSO concentration used was 0.64% (vol/vol). Thirty-two embryos were also exposed to 5uM trimethyltin chloride (positive control). Plates were sealed to prevent evaporation and foil covered to reduce light exposure and kept in a 28C incubator. Embryos were statically exposed until 120 hpf. At 24 hpf, embryos were assessed for photomotor response using a custom photomotor response analysis tool (PRAT) and for developmental toxicity endpoints (MO24: mortality at 24 hpf, DP: developmental progression, SM: spontaneous movement, and NC: notochord distortion). At 120 hpf, locomotor activity was measured using Viewpoint Zebralab and assessed for 18 endpoints. Zebrafish acquisition and analysis program (ZAAP), a custom program designed to inventory, acquire, and manage zebrafish data, was used to collect developmental endpoints as either present or absent (i.e., binary responses were recorded). If mortality occurred for an embryo (at either 24 or 120 hpf), the non-mortality endpoints were not measured.
`CCCCc1oc2ccccc2c1C(=O)c1cc(I)c(OCCN(CC)CC)c(I)c1`: the result was inactive.

Consider `CCC(C)c1ccccc1O` (stereo unspecified), for which the call was inactive. In the case of `Cc1[nH]nc2c1N=C(c1ccccc1Cl)c1cc([N+](=O)[O-])ccc1N2`, the call was inactive. `CCCCC=O`: the outcome was inactive.

Take `CCCCCCCCCCCCCCC`: the compound was classed as inactive. The same measure, in the same setting: under `OCC(CO)(CBr)CBr` stands “inactive”; under `O=C(c1ccccc1)c1ccccc1`, “inactive”. Regarding `CCCCCCCCCCCCOS(=O)(=O)O`, the AC50 (as a rule, the midpoint of the concentration-response curve, whichever way the signal moves) is 11 µM (active). Consider `N=C(N)c1ccc(OCCCCCOc2ccc(C(=N)N)cc2)cc1`, for which the compound was classed as inactive. Still for that read-out and setting: with `O=C1NS(=O)(=O)c2ccccc21` the entry was “inactive”.

In the case of `CC(=O)Nc1ccc(O)cc1`, the result was inactive. On the same count and under the same terms, with `CS(=O)(=O)c1ccc([C@@H](CC2CCCC2)C(=O)Nc2cnccn2)cc1Cl` the entry was “inactive”. Consider `CN(C)CCOC(c1ccccc1)c1ccccc1`, for which the AC50 is 202 µM (active). On to `CN(Cc1cnc2nc(N)nc(N)c2n1)c1ccc(C(=O)N[C@@H](CCC(=O)O)C(=O)O)cc1`, for which the compound was called inactive.

On to `CCCCC(CC)C(=O)O` (stereo unspecified), for which the result was inactive. In the case of `O=C(CCCN1CCC(O)(c2ccc(Cl)cc2)CC1)c1ccc(F)cc1`, the AC50 was 4.09 µM (active).
